Measured values as given in PubChem BioAssay (NCATS).
Values joined by “and” are separate entries in the source; they are usually repeats but may differ in a detail not shown here. Identical values can stand only once. Inconclusive results are not listed. Where a call stands in place of a potency, no number is given. Active and inactive are the calls of the source. Unless noted, calls follow the shape of the dose curve; as a rule, active = well fitted curve in the direction sought with a large enough effect; inconclusive = small, poorly fitted or top-dose-only effect, or another doubt; inactive = no such curve, though single readings can be large; an effect the other way counts as inactive or inconclusive.

Experiments:
[1] = qHTS assay to identify small molecule inhibitors of chordoma cells - UCH-1 (AID 1259355); also: nearly all actives have a fitted effect of over 55% in size
Procedure, shortened: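 800 cells/well, overnight attach; compounds pinned at 15 concs, then auranofin/camptothecin/doxorubicin/rubitecan/topotecan combo added; 48hr 37 C, 5% CO2; CellTiter-Glo, 30min RT, luminescence.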

[2] = qHTS assay to identify small molecule inhibitors of chordoma cells - UCH-2 (AID 1259356); also: series mostly up to about 46 µM
[3] = P-glycoprotein substrates identified in KB-8-5-11 adenocarcinoma cell line, qHTS therapeutic library screen (AID 1346987); also: nearly all actives have a fitted effect of over 65% in size; also: potency is read from the fitted curve at half-maximal effect
Procedure, shortened: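 Compounds are pinned in dose-response onto KB-8-5-11 cells (500 cells/well, colchicine-free medium) and left 72 h at 37 degree C. CellTiter-Glo luminescence then yields AC50 values.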

[4] = Identifying Small Molecule Inhibitors of Pancreatic Cancer Stem Cells (A2780, Spheroid) (AID 1259357);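 also: compound exposure lasted 48 h before the ATP luminescence read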
Procedure, shortened: (§1)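 Viability is scored by CellTiter-Glo luminescence 48 h after dosing, expressed as percent activity against vehicle and no-cell references. Spheroid formats rely on cells cultured 14 days in stem cell media beforehand.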

[5] = Identifying Small Molecule Inhibitors of Pancreatic Cancer Stem Cells (SN12C, Adherent) (AID 1259358);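 also: cell survival measured after 48 h of compound exposure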
Text: Progenitor-like cancer cells, often referred to as cancer stem cells (CSC), are believed to be the drivers of therapeutic resistance and rapid recurrence. CSCs are postulated to reside in specific niches characterized by low oxygen tension, limited nutrient supply, and high redox load. Selectively targeting CSC, alone or in combination with cytotoxic agents, as a means to produce durable remissions is an appealing concept. Modeling these cells in in vitro setting is an important step in finding new therapies and/or targets. Multiple reports highlight that forcing cells in culture into 3-dimensionaly architectures (spheroids) re-establishes key progenitor-like transcriptional signatures. Pancreatic cancer is among the diseases with the most dismal outlook which is driven, largely, by recurance following front-line therapies. […]
Multicellular tumor spheroids from Panc1, MiaPaCa-2, and the primary low-passage tissue culture line SB.06 were seeded in stem cell media (SCM) in nonadherent 6-well plates coated with hydrogel (Corning Life Sciences, Chelmsford, Mass) and pancreatic spheres generated for 14 days before screening. […] Plates were incubated at room temperature for 10 minutes prior to reading the luminescence on the Viewlux (PerkinElmer). […]

[6] = Identifying Small Molecule Inhibitors of Pancreatic Cancer Stem Cells (SN12C, Spheroid) (AID 1259360)
Procedure, shortened: as §1

[7] = Identifying Small Molecule Inhibitors of Pancreatic Cancer Stem Cells (A278, Adherent) (AID 1259361); also: nearly all actives have a fitted effect of over 35% in size
Procedure, shortened: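 Cytotoxicity read by CellTiter-Glo luminescence after 48 h compound exposure at 37C; percent activity scaled between DMSO-treated cells and cell-free wells. Spheroid formats used cells pre-formed 14 days in stem cell media on hydrogel.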

[8] = Natriuretic polypeptide receptor (hNpr1) antagonism - Pilot counterscreen GloSensor control cell line (AID 1347045; calls by dose curve; also: series mostly up to about 38 µM)
Protocol: F. Fan, B. F. Binkowski, B. L. Butler, P. F. Stecha, M. K. Lewis, K. V. Wood, Novel genetically encoded biosensors using firefly luciferase. ACS Chem Biol 3, 346-351 (2008).
PROTOCOL TABLE (as described by Inglese J, Shamu CE and Guy RK. 2007)
SEQUENCE No. (e.g., 1, 2, 3, etc.); […] (e.g., Cells, Incubation, Reagent, etc.); VALUE and DESCRIPTION.
1. Cells. Seed 1500 HEK293 cGMP-sensor cells per well in 4uL into Greiner 1536-well white/solid bottom high base, TC plates.
2. Incubation. Incubate plated cells at 37C in 5% CO2, 95% RH overnight.
3. Reagent. Add 1uL per well GloSensor reagent from Promega (2% final concentration) or CO2 independent media vehicle control to respective columns of Greiner 1536-well plates.
4. Incubation. Incubate plated cells at room temperature for 2 h, protect from light.
5. Compounds. Library compounds and DMSO vehicle control added at 23nL per well, transferred by Pin Tool.
6. Incubation. Incubate plated cells for 30 min. at room temperature, protect from light.
7. Detector. GloSensor baseline pre-read luminescence measured using CCD-based camera (Viewlux).
8. Compound. Add 1uL of sodium nitroprusside (SNP) to 50 uM final concentration to stimulate soluble guanylyl cyclase (GC) or CO2 independent media as vehicle control.
9. Incubation. Incubate treated cells at room temperature for 20 min., protect from light.
10. Detector. GloSensor post-SNP luminescence measured using CCD-based camera (Viewlux).
NOTES (numbers refer to Sequence numbers above; values are from representative experiments)
1. HEK293 cells expressing GIP/pGS-40F were grown to 85-95% confluence (48-72 h) in T175 culture flasks (CO2 independent media supplemented with 10% FBS, 1% Pen/Strep antibiotics, and 1 ug/mL puromycin). Trypsinize and harvest cells from T175 culture flasks and filter through 40 um cell strainer. Cells counted with Invitrogen Countess (30,000,000 - 50,000,000 cells/flask).
2. Cells incubated for 24 h. at 37C in 95% RH incubator with metal lid having gas-exchange holes.
3. Prepare GloSensor Reagent (Promega): Reconstitute GloSensor luciferase substrate by adding 8.2mL Hepes buffer to 250mg substrate, mix well, protect from light and stored at -80C. Prepare a fresh 12% GloSensor solution in CO2 independent supplemented plating media (see above). Mix well and store at ambient temperature, protected from light. 1uL 12% GloSensor Luciferase Reagent added (2% final concentration) to respective columns of 9 x 1536-well Greiner plate with BioRaptr, 1uL CO2 independent plating media added to respective columns as vehicle control with BioRaptr.
4. […]
7. Read GloSensor + Antagonist/Compound baseline Luminescence on the ViewLux [Exposure, 30 s; Gain, High; Speed, Slow; Binning, 2X] […]
10. Read final luminescence on the ViewLux. […]

[9] = qHTS Screen of the MIPE 4.0 Collection Against Ewings Sarcoma (TC32) (AID 1259256); also: nearly all actives have a fitted effect of over 45% in size; also: potency is read from the fitted curve at half-maximal effect
Procedure, shortened: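 CellTiter-Glo luminescence after 48 h compound exposure (titration) gave viability; percent activity used DMSO-treated cells as no inhibition and medium-only wells as full inhibition. Cells grown in RPMI/5% FBS, dosed 4 h post-seeding.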

C=CCOC(Cn1ccnc1)c1ccc(Cl)cc1Cl (stereo unspecified)
Potency [1]: inactive
Potency [2]: inactive
Potency [3]: 20.6 µM (active)

COc1ccc(CN2CCNCC2)c(OC)c1OC
Potency [1]: inactive
Potency [2]: inactive
Potency [3]: inactive

CCNc1nc(Cl)nc(NCC)n1
Potency [1]: inactive
Potency [2]: inactive
Potency [3]: inactive

CC1=C2[C@H]3OC(=O)[C@@H](C)[C@@H]3CC[C@@]2(C)C=CC1=O
Potency [1]: inactive
Potency [2]: inactive
Potency [3]: inactive

C[C@]12C=CC(=O)C=C1CC[C@@H]1[C@@H]2CC[C@@]2(C)[C@H]1CC[C@]2(C)O
Potency [1]: inactive

CCN(CC)C(C)C(=O)c1ccccc1 (stereo unspecified)
Potency [1]: inactive
Potency [2]: inactive
Potency [3]: inactive

C[N+]1(CCC(C(N)=O)(c2ccccc2)c2ccccc2)CCCCC1
Potency [1]: inactive
Potency [2]: inactive
Potency [3]: inactive

CN1C[C@@H](NS(=O)(=O)N(C)C)C[C@@H]2c3cccc4c3c(cn4C)C[C@H]21
Potency [1]: inactive
Potency [2]: inactive

O=C(NC(=O)c1c(F)cccc1F)Nc1cc(Cl)c(OC(F)(F)C(F)C(F)(F)F)cc1Cl (stereo unspecified)
Potency [1]: inactive
Potency [2]: inactive

O=C(O)c1nn(Cc2ccc(Cl)cc2Cl)c2ccccc12
Potency [1]: inactive
Potency [2]: inactive
outcome [4]: inactive
outcome [5]: inactive
outcome [6]: inactive
outcome [7]: inactive
Potency [3]: inactive
outcome [8]: inactive

CC(C)(O)C(Cl)(Cl)Cl
Potency [1]: inactive
Potency [2]: inactive

COc1ccc(C(=O)N2CCCC2=O)cc1
Potency [9]: inactive
Potency [1]: inactive
Potency [3]: inactive
outcome [8]: inactive

C[C@H](N)[C@H](O)c1ccc(O)c(O)c1
Potency [1]: inactive
Potency [2]: inactive
Potency [3]: inactive

CCC1(c2cccc(O)c2)CCCCN(C)C1 (stereo unspecified)
Potency [1]: inactive
Potency [2]: inactive
Potency [3]: inactive

C[C@@H]1C[C@@H]([C@H](O)CC2CC(=O)NC(=O)C2)C(=O)[C@@H](C)C1
Potency [9]: 0.132 µM (active)
Potency [3]: 2.31 µM (active) and 590 nM (active)

CN1CCc2cc(Cl)c(O)cc2[C@H]2c3ccccc3CC[C@@H]21
Potency [1]: inactive
Potency [2]: inactive
Potency [3]: inactive

COP(=O)(OC)OC=C(Cl)Cl
Potency [1]: inactive
Potency [2]: inactive
Potency [3]: inactive

OC(c1ccccc1)(c1ccccc1)C1CCNCC1
Potency [1]: inactive
Potency [2]: inactive
Potency [3]: inactive

Cc1ncc2n1-c1ccc(Cl)cc1C(c1ccccc1F)=NC2
Potency [1]: inactive

Clc1ccc(CSC(Cn2ccnc2)c2ccc(Cl)cc2Cl)cc1 (stereo unspecified)
Potency [1]: inactive

c1cc2c(c(N3CCNCC3)c1)OCCO2
Potency [1]: inactive
Potency [2]: inactive
Potency [3]: inactive

Nc1ccc(N)cc1
Potency [1]: inactive
Potency [2]: inactive
Potency [3]: inactive

COP(=S)(OC)Oc1ccc(Sc2ccc(OP(=S)(OC)OC)cc2)cc1
Potency [1]: inactive
Potency [2]: inactive

CCCC(C)C1(CC)C(=O)N=C(S)NC1=O (stereo unspecified)
Potency [1]: inactive

C[C@]12Cc3nonc3C[C@@H]1CC[C@@H]1[C@@H]2CC[C@@]2(C)[C@H]1CC[C@]2(C)O
Potency [1]: inactive
Potency [2]: inactive
Potency [3]: 5.8 µM (active)

C[C@]12CC[C@H]3[C@@H](CC=C4C[C@@H](O)CC[C@@]43C)[C@@H]1CC[C@@H]2O
Potency [1]: inactive
Potency [2]: inactive
Potency [3]: 11.6 µM (active)

C#C[C@]1(O)C=C[C@H]2[C@@H]3CCC4=CC(=O)CC[C@@H]4[C@H]3CC[C@@]21CC
Potency [1]: inactive
Potency [2]: inactive
Potency [3]: 6.51 µM (active)

COCC(=O)N(c1c(C)cccc1C)C(C)C(=O)OC (stereo unspecified)
Potency [1]: inactive
Potency [2]: inactive
Potency [3]: inactive

Oc1ccc2[nH]cc(CCCCN3CC=C(c4ccccc4)CC3)c2c1
Potency [1]: inactive
Potency [2]: inactive
Potency [3]: inactive

CC(C)=C[C@@H]1[C@@H](C(=O)OCc2coc(Cc3ccccc3)c2)C1(C)C
Potency [1]: inactive
Potency [2]: inactive
Potency [3]: inactive

O=C1NCN(c2ccccc2)C12CCN(CCCOc1ccc(F)cc1)CC2
Potency [1]: inactive
Potency [2]: inactive

C=CCN1CC[C@]23CCCC[C@H]2[C@H]1Cc1ccc(O)cc13
Potency [1]: inactive

CNC(=O)Oc1cccc2ccccc12
Potency [1]: inactive
Potency [2]: inactive
Potency [3]: inactive

CCN(CC)CCOC(=O)C(C)(c1ccccc1)c1ccccc1
Potency [1]: inactive
Potency [2]: inactive
